The source made the active and inactive calls.
Tests used:
Albumin (Bos taurus) = Albumin (Bos taurus) (UniProt P02769); assay: bovine serum albumin binders on microarray, profiling panel, artefact control for SMM control protein annotation, biochemical, small-molecule microarray, Alexa647 label, 635/667 nm fluorescence (AID 1118); details: BSA-A647 binding, fluorescence 635 nm, higher = more signal;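 further: score merges 667 nm emission intensity and signal-to-noise per printed compound spot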
[1] = small-molecule microarray binders of probe aXIP, primary screen, biochemical, NeuroSMM set, 635/667 nm fluorescence (AID 1119); details: higher = more signal, called active from +8 up or from −8 down;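 further: probe is the protein aXip251-270 applied at 1 µg/mL to compound-printed slides; binding of probe to printed compounds measured as 667 nm fluorescence plus signal to noise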
[2] = small-molecule binders of probe aNOTCH3, primary screen, biochemical, small-molecule microarray, 635/667 nm fluorescence (AID 1120); details: higher = more signal;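 further: probe is a biotin-tagged antibody raised against NOTCH3 rather than NOTCH3 protein; score merges spot fluorescence near 667 nm with spot signal to noise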
[3] = small-molecule binders of probe aNOTCH2, primary screen, biochemical, small-molecule microarray, 635/667 nm fluorescence (AID 1121); details: higher = more signal;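 further: score merges feature fluorescence read at 667 nm with its signal to noise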
[4] = biological target: Carbonic anhydrase 2 (Homo sapiens) (UniProt P00918); assay: CAII small-molecule binders, profiling panel, biochemical, small-molecule microarray, Alexa647-labelled CAII (AID 1122); details: CAII-A647 binding fluorescence, higher = more signal
[5] = COS7 lysate on small-molecule microarray, probe aHis, 635 nm (AID 1123); details: COS7 cell lysate, fluorescence, higher = more signal;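 further: z-score combines 667nm fluorescence intensity with signal-to-noise per printed compound spot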
[6] = compound binding in COS7 lysate, probe aLAP1, primary screen, cell lysate, small-molecule microarray (AID 1124); details: probe aLAP1, fluorescence, higher = more signal;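 further: lysate comes from COS7 cells expressing LAP1 and is applied at 0.3 µg/mL; score merges spot fluorescence near 667 nm with signal-to-noise over triplicate slides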
Sam68 (KHDRBS1) = assay: Sam68 small-molecule binders, primary screen, biochemical, small-molecule microarray, 635 nm fluorescence (AID 1125); details: small-molecule microarray binding, higher = more signal;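 further: score merges 667 nm channel intensity with signal to noise over triplicate slides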
[7] = system: Chordin-like protein 2 (CHRDL2); assay: CHRDL2 small-molecule binders, primary screen, biochemical, small-molecule microarray, 635 nm fluorescence (AID 1126); details: small-molecule microarray binding, fluorescence 635 nm; higher = more signal;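 further: printed compound slides probed with Chrdl2 protein at 4 µg/mL for 1 h at 4 C; score merges 667 nm emission intensity with signal to noise over three replicate slides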
[8] = biological target: Concanavalin-A (Canavalia ensiformis) (UniProt P02866); assay: ConA small-molecule binders, primary screen, artefact control for SMM control protein annotation, biochemical, small-molecule microarray, Alexa647 label, 635 nm (AID 1127); details: ConA-A647 binding fluorescence, higher = more signal;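 further: z combines 667 nm emission intensity with signal-to-noise across three replicate slides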
Chain of Concanavalin-A (Canavalia ensiformis) (P02866 whole entry, looked up): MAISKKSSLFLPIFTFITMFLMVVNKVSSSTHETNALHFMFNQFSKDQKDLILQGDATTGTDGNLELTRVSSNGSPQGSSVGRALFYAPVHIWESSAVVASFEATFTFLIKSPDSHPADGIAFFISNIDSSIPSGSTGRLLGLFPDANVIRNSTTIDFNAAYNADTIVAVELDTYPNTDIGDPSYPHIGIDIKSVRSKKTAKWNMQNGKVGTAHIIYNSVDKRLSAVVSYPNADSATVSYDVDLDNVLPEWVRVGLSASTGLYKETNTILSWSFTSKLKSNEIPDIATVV

[9] = anti-His antibody binders, primary screen, artefact control for SMM control protein annotation, biochemical, small-molecule microarray, 635 nm fluorescence (AID 1128); details: anti-His Alexa647 antibody binding, higher = more signal;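 further: score merges feature fluorescence with signal-to-noise for each printed compound spot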
[10] = system: Human papillomavirus type 1a E7 protein (residues 1-88); assay: HPV1a E7 small-molecule binders, primary screen, biochemical, small-molecule microarray, residues 1-88, 635 nm (AID 1129); details: small-molecule microarray binding, fluorescence 635 nm; higher = more signal
[11] = biological target: Focal adhesion kinase 1 (Homo sapiens) (UniProt Q05397); assay: small-molecule microarray binders of FAK, primary screen, biochemical, 635/667 nm fluorescence, BSA, DTT (AID 1130); details: PTK2 binding, 635 nm fluorescence, higher = more signal;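 further: composite of spot emission at 667 nm and signal to noise over triplicate slides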
Chain of Focal adhesion kinase 1 (Homo sapiens) (Q05397 whole entry, looked up): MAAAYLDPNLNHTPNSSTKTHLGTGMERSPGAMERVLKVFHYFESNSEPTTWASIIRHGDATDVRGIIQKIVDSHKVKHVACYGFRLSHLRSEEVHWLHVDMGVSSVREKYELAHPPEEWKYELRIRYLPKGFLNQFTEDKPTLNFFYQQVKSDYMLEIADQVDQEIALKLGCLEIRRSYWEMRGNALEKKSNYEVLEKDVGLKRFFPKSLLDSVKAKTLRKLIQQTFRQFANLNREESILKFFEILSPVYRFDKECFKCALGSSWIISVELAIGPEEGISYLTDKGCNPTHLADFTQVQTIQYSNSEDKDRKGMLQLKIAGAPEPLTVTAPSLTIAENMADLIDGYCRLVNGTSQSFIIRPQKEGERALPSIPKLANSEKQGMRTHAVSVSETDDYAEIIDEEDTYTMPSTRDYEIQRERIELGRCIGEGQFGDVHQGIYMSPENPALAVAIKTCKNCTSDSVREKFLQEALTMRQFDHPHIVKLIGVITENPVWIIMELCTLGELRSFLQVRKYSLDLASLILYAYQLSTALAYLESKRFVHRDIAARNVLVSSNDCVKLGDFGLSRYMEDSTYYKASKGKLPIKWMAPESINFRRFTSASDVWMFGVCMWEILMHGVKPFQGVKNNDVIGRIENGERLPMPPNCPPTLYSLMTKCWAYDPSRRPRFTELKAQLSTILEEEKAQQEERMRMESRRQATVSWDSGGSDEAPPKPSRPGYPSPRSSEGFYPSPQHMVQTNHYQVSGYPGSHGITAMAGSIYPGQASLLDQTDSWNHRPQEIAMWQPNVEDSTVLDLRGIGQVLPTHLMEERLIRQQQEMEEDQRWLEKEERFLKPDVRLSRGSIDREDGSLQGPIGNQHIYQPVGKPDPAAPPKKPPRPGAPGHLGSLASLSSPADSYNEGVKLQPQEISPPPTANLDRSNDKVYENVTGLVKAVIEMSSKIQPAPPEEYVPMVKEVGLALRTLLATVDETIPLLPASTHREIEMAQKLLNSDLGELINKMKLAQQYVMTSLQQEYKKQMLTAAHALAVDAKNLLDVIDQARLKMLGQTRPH

[12] = system: Fibrinogen (Alexa647-labelled); assay: fibrinogen binders on compound microarrays, profiling panel, artefact control for SMM control-protein annotation, biochemical, small-molecule microarray, 635/667 nm fluorescence (AID 1131); details: fibrinogen-A647 binding fluorescence, higher = more signal;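 further: z-score merges 667 nm fluorescence with per-spot signal-to-noise over triplicate slides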
[13] = biological target: Follistatin (Homo sapiens) (UniProt P19883); assay: follistatin binders on small-molecule microarrays, primary screen, biochemical, small-molecule microarray, 635/667 nm fluorescence (AID 1132); details: FST binding, 635 nm fluorescence, higher = more signal
Chain of Follistatin (Homo sapiens) (P19883 whole entry, looked up): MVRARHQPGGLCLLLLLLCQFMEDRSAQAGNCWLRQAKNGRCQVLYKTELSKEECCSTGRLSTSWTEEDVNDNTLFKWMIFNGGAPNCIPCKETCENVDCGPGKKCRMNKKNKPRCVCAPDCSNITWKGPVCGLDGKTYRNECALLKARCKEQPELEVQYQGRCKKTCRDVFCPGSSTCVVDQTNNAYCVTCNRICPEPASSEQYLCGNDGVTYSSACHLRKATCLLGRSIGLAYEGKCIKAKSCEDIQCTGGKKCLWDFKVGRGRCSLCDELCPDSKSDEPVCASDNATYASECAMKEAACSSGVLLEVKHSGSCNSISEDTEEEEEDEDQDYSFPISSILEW

[14] = biological target: Fibroblast growth factor 2 (Homo sapiens) (UniProt P09038); assay: FGF2 binders on small-molecule microarrays, primary screen, biochemical, small-molecule microarray, 635/667 nm fluorescence (AID 1133); details: small-molecule microarray binding, FGF2, fluorescence 635/667; higher = more signal
Chain of Fibroblast growth factor 2 (Homo sapiens) (P09038 whole entry, looked up): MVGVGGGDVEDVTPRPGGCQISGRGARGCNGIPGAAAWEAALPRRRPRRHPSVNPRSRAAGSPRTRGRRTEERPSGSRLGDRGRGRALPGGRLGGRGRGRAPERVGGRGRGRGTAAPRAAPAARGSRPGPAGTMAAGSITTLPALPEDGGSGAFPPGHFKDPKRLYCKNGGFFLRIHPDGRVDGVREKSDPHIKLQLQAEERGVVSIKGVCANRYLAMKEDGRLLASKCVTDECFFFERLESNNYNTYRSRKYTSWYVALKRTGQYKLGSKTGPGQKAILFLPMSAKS

[15] = mitochondrial membrane potential change in A549 cells, profiling panel, cell-based, JC-1 fluorescence, basal, 24 h, 100 nL (AID 1138); details: higher = more signal;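 further: A549 lung adenocarcinoma cells under basal conditions with no added stimulus; test concentration not given here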
Lefty1 = Lefty1 binders on small-molecule microarrays, primary screen, biochemical, small-molecule microarray, 635/667 nm fluorescence (AID 1139); details: small-molecule microarray binding, fluorescence 635/667; higher = more signal
[16] = system: wheat germ agglutinin (Triticum aestivum), Alexa647-labelled; assay: wheat germ agglutinin binders on compound microarrays, profiling panel, artefact control for SMM control-protein annotation, biochemical, small-molecule microarray, 635/667 nm fluorescence (AID 1140); details: WGA-A647 binding, 635 nm fluorescence, higher = more signal;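 further: score merges 667 nm feature emission with signal to noise over triplicate slides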
[17] = biological target: Luciferin 4-monooxygenase (Photinus pyralis) (UniProt P08659); assay: firefly luciferase enzyme inhibitors, primary screen, biochemical, luminescence, purified enzyme, 2006 set (AID 1141); details: SteadyGlo luminescence, 30 min, higher = more signal, called active from +8 up or from −8 down;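 further: cell-free assay with purified firefly luciferase at 100 ng per well in PBS; test concentration not given here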
Chain of Luciferin 4-monooxygenase (Photinus pyralis) (P08659 whole entry, looked up): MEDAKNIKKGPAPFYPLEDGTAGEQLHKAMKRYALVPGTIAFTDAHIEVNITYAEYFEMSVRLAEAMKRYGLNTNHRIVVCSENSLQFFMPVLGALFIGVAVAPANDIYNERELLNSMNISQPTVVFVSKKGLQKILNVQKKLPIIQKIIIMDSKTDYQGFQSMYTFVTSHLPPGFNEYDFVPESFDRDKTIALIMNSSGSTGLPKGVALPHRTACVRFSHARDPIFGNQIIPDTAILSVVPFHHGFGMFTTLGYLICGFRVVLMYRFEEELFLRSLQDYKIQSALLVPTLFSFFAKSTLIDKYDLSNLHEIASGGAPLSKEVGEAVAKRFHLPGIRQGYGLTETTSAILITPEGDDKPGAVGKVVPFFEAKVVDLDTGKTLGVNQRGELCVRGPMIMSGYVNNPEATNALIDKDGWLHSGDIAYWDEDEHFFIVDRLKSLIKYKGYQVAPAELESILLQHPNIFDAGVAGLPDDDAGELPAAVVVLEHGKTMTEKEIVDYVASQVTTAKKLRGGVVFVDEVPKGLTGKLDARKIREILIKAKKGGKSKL

Chain of Albumin (Bos taurus) (P02769 whole entry, looked up): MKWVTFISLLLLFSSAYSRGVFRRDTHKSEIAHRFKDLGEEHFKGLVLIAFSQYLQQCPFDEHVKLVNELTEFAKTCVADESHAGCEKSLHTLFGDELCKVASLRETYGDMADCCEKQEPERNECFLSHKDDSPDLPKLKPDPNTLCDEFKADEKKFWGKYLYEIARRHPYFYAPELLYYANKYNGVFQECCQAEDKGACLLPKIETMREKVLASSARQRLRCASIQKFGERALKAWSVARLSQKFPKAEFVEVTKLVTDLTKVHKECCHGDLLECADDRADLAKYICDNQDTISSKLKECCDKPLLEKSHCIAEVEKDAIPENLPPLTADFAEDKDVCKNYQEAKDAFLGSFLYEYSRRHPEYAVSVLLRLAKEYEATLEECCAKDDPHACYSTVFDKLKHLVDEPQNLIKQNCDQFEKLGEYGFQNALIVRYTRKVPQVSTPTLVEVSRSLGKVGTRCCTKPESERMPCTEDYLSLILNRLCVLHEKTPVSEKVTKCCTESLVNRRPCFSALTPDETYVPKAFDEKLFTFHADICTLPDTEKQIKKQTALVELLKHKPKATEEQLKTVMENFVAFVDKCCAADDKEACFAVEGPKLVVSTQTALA

SMILES | composite z-score (Albumin (Bos taurus)) | composite Z-score [1] | composite z-score [2] | composite z-score [3] | composite z-score [4] | composite z-score [5] | composite z-score [6] | composite z-score (Sam68 (KHDRBS1)) | composite z-score [7] | composite z-score [8] | composite z-score [9] | composite z-score [10] | composite z-score [11] | composite z-score [12] | composite z-score [13] | composite z-score [14] | z-score [15] | composite z-score (Lefty1) | composite z-score [16] | z-score [17]
CC(C)(C)OC(=O)CC[C@@]1(C(=O)NCc2ccccc2)N=C(c2ccc(OCCCO)cc2)O[C@@H]1c1ccccc1 | 0.974 | -0.216 (inactive) | 0.132 | 0.09 | 0.655 | 2.91 | 0.494 | 1.3 | -0.416 | 1.18 | 2.76 | 1.25 | 1.18 | 0.966 | 1.16 | 0.244 | 0.614 | 0.353 | 1.53 | -1.54 (inactive)
CC(C)CNC(=O)[C@@]1(C)c2ccccc2C(=O)N(Cc2ccc(OC(F)(F)F)cc2)[C@H]1c1ccc(CO)cc1 | -0.2 | 0.416 (inactive) | -0.241 | -0.0094 | 0.706 | 1.17 | 0.559 | -0.718 | -1.3 | -1.74 | 0.206 | 0.325 | -0.0752 | -0.0439 | -0.27 | 0.192 | 0.209 | -1.43 | -0.0416 | -1.22 (inactive)
O=C1OCC=C[C@H]2OC34C=CCN(Cc5ccccc5)C(=O)[C@H]3N(CCCCCO)C(=O)[C@@H]4[C@@H]12 (stereo not given in full) | -0.711 | 1.78 (inactive) | -0.231 | -0.207 | 0.605 | 0.096 | -0.493 | -0.673 | -0.99 | -1.11 | -0.171 | -0.614 | 0.0672 | -0.736 | -1.14 | -1.24 | 0.0704 | -1.09 | -1.29 | -0.423 (inactive)
O=C1O[C@H](c2ccccc2)[C@H](c2ccccc2)N2[C@H]1[C@@H](C(=O)NC[C@H](O)c1ccccc1)[C@]1(C(=O)Nc3ccc(C#CC4(O)CCCCCC4)cc31)[C@H]2c1ccc(OCCO)cc1 | 0.579 | 0.248 (inactive) | 0.108 | -0.109 | 0.603 | 1.92 | -0.0049 | 1.31 | 0.088 | 1.16 | 2.52 | 1.2 | 0.285 | 0.641 | 1.06 | 1.04 | -1.2 | -0.0254 | 0.959 | -1.23 (inactive)
CCOC(=O)C[C@H]1[C@H](OC(=O)c2cc3ccccc3oc2=O)[C@@H](NC(=O)c2ccc3ccccc3c2)c2cc(OCCCO)ccc2N1C(=O)c1ccc2ccccc2n1 | 0.668 | 0.575 (inactive) | 0.0842 | -0.122 | 0.426 | 0.193 | 0.155 | 0.325 | 0.731 | 0.536 | 0.322 | 1.04 | 0.0147 | 0.973 | 0.986 | 0.927 | 1.33 | 0.488 | 1.05 | -0.233 (inactive)
C=C(C)[C@@H]1CC=C(C(O)C2C=CC3C(=O)NC(=O)C3N2Nc2ccccn2)CC1 (stereo not given in full) | -0.27 | 0.804 (inactive) | 0.441 | 0.0179 | 0.809 | 1.37 | 0.759 | 1.31 | 1.61 | 1.14 | 2.31 | 1.15 | -0.167 | 1.02 | 1.58 | 1.92 | 0.781 | 1.75 | 0.842 | -0.332 (inactive)
CO[C@H]1COC(=O)CC=C[C@H](C)[C@@H](OC)COC(=O)CC=C[C@@H]1C | -0.683 | 0.142 (inactive) | -0.155 | -0.14 | -0.782 | -0.702 | -0.36 | -0.294 | 1.21 | -1.25 | 0.245 | -1.11 | -0.415 | -0.706 | 0.956 | 1.29 | 1.35 | 0.817 | -0.991 | -1.38 (inactive)
COc1cc2c(cc1OC)CN(C(=O)[C@H]1[C@@H]3C(=O)O[C@@H](c4ccccc4)[C@@H](c4ccccc4)N3[C@@H](c3ccccc3OCCO)[C@]13C(=O)Nc1ccc(C#CC4(O)CCCCCC4)cc13)CC2 | 0.168 | 0.267 (inactive) | -0.0043 | -0.0211 | 0.314 | 2.12 | 0.982 | 1.3 | 0.454 | 1.13 | 2.85 | 1.21 | -0.0047 | 0.922 | 1.37 | 1.27 | -0.627 | 0.971 | 1.08 | -1.02 (inactive)
COCCOC(=O)N1C(=O)[C@@]2(c3ccccc31)[C@H](C(=O)N1CCc3cc(OC)c(OC)cc3C1)[C@H]1C(=O)O[C@H](c3ccccc3)[C@H](c3ccccc3)N1[C@@H]2c1ccccc1OCCO | 0.484 | 0.497 (inactive) | 0.0556 | -0.0607 | 0.441 | 1.24 | 0.0221 | 1.3 | 0.107 | 1.17 | 1.86 | 1.18 | 0.989 | 0.938 | 1.13 | 0.349 | 0.679 | 0.762 | 1.02 | -1.69 (inactive)
CCOC(=O)C1=CCC(c2cccc3ccccc23)N(S(=O)(=O)c2ccc(C)cc2)C1 (stereo not given) | 0.816 | 0.494 (inactive) | 0.056 | -0.0731 | 0.401 | 1.41 | 0.117 | 1.12 | 0.341 | 1.08 | 0.206 | 1.17 | 1.02 | 0.928 | 0.825 | -0.509 | 2.43 | 0.052 | 0.697 | 1.72 (inactive)
COC(=O)Cn1c(C(=O)N2CCCC2)cc2c1C[C@H]1CN(C(=O)c3ccccc3)[C@@](Cc3ccc(OC)cc3)(C(=O)OC)[C@@H]21 | 0.92 | 1.09 (inactive) | 0.707 | 0.375 | 0.587 | 2.68 | -0.268 | 0.931 | 0.207 | 0.73 | 1.9 | 1.24 | 1.67 | 0.972 | 0.43 | -0.612 | 1.31 | -0.544 | 1.18 | 1.78 (inactive)
O=C(NCc1ccccc1)c1ccc(Br)cc1[N+](=O)[O-] | 0.311 | 0.047 (inactive) | 0.116 | -0.0488 | 0.727 | 0.35 | -0.209 | 0.604 | 0.446 | 0.899 | -0.26 | 0.292 | -0.1 | -0.0828 | 0.405 | 0.465 | 0.543 | 0.505 | 0.352 | -0.941 (inactive)
C=CCC(OC(C)=O)[C@@H]1[C@@H](N(Cc2cccc3ccccc23)C(=O)Cc2ccc(F)cc2)c2cc(OCCCO)ccc2N1C(=O)Cc1ccc2ccccc2c1 (stereo not given in full) | 0.0257 | -0.227 (inactive) | -0.0881 | -0.0194 | -0.117 | 0.293 | -0.27 | -0.146 | -0.214 | -1.5 | -0.404 | -0.329 | 0.317 | -0.175 | 0.0802 | -0.391 | 0.331 | -0.258 | 0.191 | 0.693 (inactive)
Cc1ccc([C@@H]2CC=C(C(=O)O)[C@H](c3ccccc3)N2S(=O)(=O)c2ccc(C)cc2)cc1 | 1.02 | 1.1 (inactive) | 0.254 | 0.0344 | 0.546 | 2.36 | 0.581 | 1.31 | -2.11 | 1.22 | 2.65 | 1.24 | 0.574 | 0.894 | -0.358 | -0.847 | -1.47 | -0.691 | 1.35 | 1.33 (inactive)
COC(=O)c1ccc(C#CC(NP(=O)(c2ccccc2)c2ccccc2)c2ccccc2)cc1 (stereo not given) | 1 | 0.444 (inactive) | 0.272 | 0.335 | 1.1 | 2.59 | -0.0375 | 1.08 | 1.49 | 1.15 | 0.15 | 1.18 | 0.671 | 0.963 | 1.41 | -0.0037 | 1.53 | 0.468 | 1.43 | 0.853 (inactive)
CCCNC(=O)[C@@H]1c2ccccc2C(=O)N(Cc2cc(F)cc(C(F)(F)F)c2)[C@H]1c1ccc(CO)cc1 | -0.0179 | 0.457 (inactive) | 0.193 | 0.171 | 0.584 | 2.2 | -0.273 | 1.3 | 0.341 | 1.14 | 2.1 | 1.14 | 0.674 | 0.62 | 1.41 | 0.587 | 1.74 | 1.58 | 0.628 | -0.747 (inactive)
COCCCNC(=O)[C@@]1(Sc2ccc(C)cc2)CC(=O)N(Cc2cc(C(F)(F)F)cc(C(F)(F)F)c2)[C@@H]1c1ccc(CO)cc1I | -0.306 | 0.297 (inactive) | -0.227 | -0.133 | 0.85 | 0.57 | -0.874 | -0.955 | -1.19 | -0.82 | -0.21 | -1.1 | 0.144 | -1.86 | -0.993 | -0.511 | 0.915 | -1.66 | -1.1 | -0.503 (inactive)

From PubChem BioAssay
